Source: PubChem (National Center for Advancing Translational Sciences (NCATS))
Only some compounds are listed: those with a hit (about 19% of all), similar ones and a draw of the others.
RORg inh = blocks mouse ROR gamma transcriptional activity; P51450; Drosophila S2 Gal4-RORgamma UAS-luciferase reporter, 20 h; Potency, µM (top dose mostly 53.6 µM), for inactives: top-dose activity change, negative = inhibition, usual class: inhibitors; 5.4% of 310,000 active; AID 2551; further: nearly all actives have a fitted effect of over 60% in size
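A Gal4/UAS one-hybrid system in insect cells: metallothionein-promoter Gal4–ROR gamma fusion plus Photinus luciferase reporter. Copper sulfate 700 uM final, 20 hr ambient incubation, luminescent detection after 10 min with reagent.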
TDP1 block = inhibitors of human tyrosyl-DNA phosphodiesterase TDP1 | recombinant TDP1, AlphaScreen DNA substrate cleavage | Potency, µM (top dose mostly 130 µM), inactives show top-dose activity change, negative = inhibition, usual class: inhibitors | 0.28% of 350,000 active | AID 485290; further: nearly all actives have a fitted effect of over 40% in size
Target sequence (Q9NUW8 whole entry, looked up): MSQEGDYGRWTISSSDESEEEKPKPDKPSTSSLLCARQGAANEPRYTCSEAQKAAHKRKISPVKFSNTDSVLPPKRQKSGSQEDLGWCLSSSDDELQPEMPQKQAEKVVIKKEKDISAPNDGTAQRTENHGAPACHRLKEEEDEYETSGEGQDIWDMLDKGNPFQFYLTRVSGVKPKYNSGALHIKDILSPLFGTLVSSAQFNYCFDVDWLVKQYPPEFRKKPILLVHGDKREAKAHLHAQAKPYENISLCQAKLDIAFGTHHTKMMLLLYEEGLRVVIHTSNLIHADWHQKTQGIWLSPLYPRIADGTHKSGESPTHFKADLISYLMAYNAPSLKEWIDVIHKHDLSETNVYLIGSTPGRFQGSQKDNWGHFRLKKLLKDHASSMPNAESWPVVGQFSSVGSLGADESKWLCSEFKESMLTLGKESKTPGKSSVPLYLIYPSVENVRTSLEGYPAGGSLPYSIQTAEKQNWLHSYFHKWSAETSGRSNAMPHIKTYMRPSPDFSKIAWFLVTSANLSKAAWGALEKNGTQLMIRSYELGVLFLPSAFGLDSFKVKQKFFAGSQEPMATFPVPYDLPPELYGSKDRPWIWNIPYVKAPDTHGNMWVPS
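Compounds were preincubated with Tdp1 (1 nM final) for 15 min at room temperature before substrate (15 nM final) started a 5 min reaction; beads (10 ug/ml final) were then added for 10 min before AlphaScreen detection.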
DT40 TDP1 no CPT = qHTS for Inhibitors of human tyrosyl-DNA phosphodiesterase 1 (TDP1): qHTS in cells in absence of CPT; Potency, µM (top dose mostly 46.2 µM), for the others: top-dose activity change, negative = growth inhibition, hits mostly inhibitors; AID 686978, 2013; DT40 Tdp1-/- hTDP1 cells, no CPT, ATP luminescence, 48 h; 15% of 420,000 active; further: nearly all actives have a fitted effect of over 55% in size
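Luminescent ATP content (CellTiter-Glo) served as the growth readout. Knockout chicken DT40 cells expressing human TDP1 were exposed to compounds without camptothecin for a minimum 48 hr at 37 °C.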
DT40 TDP1 CPT = growth inhibition of DT40 Tdp1-/-;hTDP1 cells with camptothecin (screen for TDP1 inhibitors); chicken DT40 Tdp1-/-;hTDP1 cells + 20 nM CPT, ATP luminescence, 48 h; Potency, µM (series often up to 46.2 µM), inactives show at the top dose activity change, negative = growth inhibition, most hits filed as inhibitors; 12% of 420,000 active; further: nearly all actives have a fitted effect of over 55% in size
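Cell growth measured by CellTiter-Glo luminescence after a minimum 48 h, 37 C compound exposure with 20 nM CPT in Tdp1-knockout DT40 cells stably expressing hTDP1, seeded 400/well; qHTS titration format.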
VP16 counter = Gal4-VP16 reporter inhibition counter-screen. Drosophila S2 Gal4-VP16 UAS-luciferase, luminescence, 20 h. Potency, µM (top dose mostly 53.6 µM), for inactives: at the highest dose activity, negative = inhibition, usual class: inhibitors. 3.5% of 310,000 active;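 further: Gal4-VP16 expression switched on by copper sulfate through the metallothionein promoter; nearly all actives have a fitted effect of over 50% in size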
Active calls of the source: *; [ ] = remark or other dose. The call rests on the fitted dose curve; in most records, active means well fitted curve in the direction sought with a large enough effect; inconclusive means small, poorly fitted or top-dose-only effect, or another doubt; inactive means no such curve, though single readings can be large; an effect the other way counts as inactive or inconclusive. On the % scale 0 is the no-effect control and ±100 the full control effect; potency means the concentration at half of the fitted maximal effect.

Fc1ccccc1CN1CCCN(C(=S)Nc2cccc(Cl)c2)C1 was read as RORg inh 7.1µM*, TDP1 block 6%, DT40 TDP1 no CPT inconclusive, DT40 TDP1 CPT inconclusive and VP16 counter inconclusive.
`COc1ccc(-c2ccc3c(c2)S(=O)(=O)c2cccc(C(=O)NCc4ccccc4Cl)c2C3=O)cc1OC` gave TDP1 block 25µM*, DT40 TDP1 no CPT 15µM* and DT40 TDP1 CPT 21µM*.
Screening CCCCNC(=O)c1ccc2nc(CC)c(N(C)Cc3ccc(OC)cc3)n2c1 returned DT40 TDP1 no CPT inconclusive and DT40 TDP1 CPT 16µM*.
Screening CCOc1ccc(OCC)c(NS(=O)(=O)c2c(C)[nH]c(=O)[nH]c2=O)c1 returned TDP1 block 5%, DT40 TDP1 no CPT -11% and DT40 TDP1 CPT -4%.
Screening O=C1/C(=C/c2cccs2)NC(=S)N1C1CC1 returned RORg inh 7.1µM*, TDP1 block -4%, DT40 TDP1 no CPT -9%, DT40 TDP1 CPT -6% and VP16 counter inconclusive.
`COc1ccc(OCCn2c(=N)n(CCO)c3ccccc32)cc1` gave RORg inh 6%, TDP1 block 2%, DT40 TDP1 no CPT inconclusive, DT40 TDP1 CPT -18% and VP16 counter 4%.
For COCCNC(=S)N1CCN(c2nc(-c3ccc(F)cc3)cs2)CC1 the results were RORg inh 1%, TDP1 block 10%, DT40 TDP1 no CPT inconclusive, DT40 TDP1 CPT inconclusive and VP16 counter 12%.
Screening O=C(NC(=S)NCC1CCCO1)c1ccc(Br)o1 (stereo not drawn) returned RORg inh inconclusive, TDP1 block 0%, DT40 TDP1 no CPT -4%, DT40 TDP1 CPT -4% and VP16 counter -21%.
Screening CCCS(=O)(=O)NC(=O)C1(C)CCN(C(=O)COCc2ccccc2)C1 (stereo not drawn) returned DT40 TDP1 no CPT -4% and DT40 TDP1 CPT -4%.
CCOc1ccc(NS(=O)(=O)c2cc(OC)ccc2OC)cc1 was read as RORg inh -2%, TDP1 block 2%, DT40 TDP1 no CPT inconclusive, DT40 TDP1 CPT -18% and VP16 counter 2%.
`Cc1cccn2c(=O)c3cc(C(=O)NCc4ccco4)c(=N)n(C4CCCC4)c3nc12` gave RORg inh -33%, DT40 TDP1 no CPT 23µM*, DT40 TDP1 CPT inconclusive and VP16 counter -9%.
For CCCCCCCCNc1ccccc1S(=O)(=O)NCc1ccccc1 the results were TDP1 block -15%[56.1 µM], DT40 TDP1 no CPT 18µM* and DT40 TDP1 CPT inconclusive.
Screening Cc1ccc(/C=C2\SC(=S)N(CCCC(=O)Nc3cccnc3)C2=O)cc1 returned RORg inh 6.3µM*, TDP1 block 0%, DT40 TDP1 no CPT inconclusive, DT40 TDP1 CPT inconclusive and VP16 counter 2.2µM*.
`COc1ccc(NC(=O)C2CCCN(S(=O)(=O)c3cn(C)cn3)C2)cc1Cl` (stereo not drawn) gave TDP1 block 1%, DT40 TDP1 no CPT -25% and DT40 TDP1 CPT -28%.
`Cc1ccc2nc(-c3ccc(N4C(=O)CC(N5CCCC(C)C5)C4=O)cc3)sc2c1` (stereo not drawn) gave RORg inh -15%, TDP1 block 5% and VP16 counter 7%.
`O=S(=O)(NCC(c1ccco1)N1CCN(c2ccc(F)cc2)CC1)c1ccccc1` (stereo not drawn) gave TDP1 block 10%, DT40 TDP1 no CPT 21µM* and DT40 TDP1 CPT inconclusive.
Screening Cc1ccn2c(Cc3ccccc3)c(-c3ccc(Br)cc3)nc2c1 returned DT40 TDP1 no CPT inconclusive and DT40 TDP1 CPT 21µM*.
For COc1cccc(NC(=O)NC2(C(F)(F)F)Oc3ccccc3O2)c1 the results were RORg inh 0%, TDP1 block 3%, DT40 TDP1 no CPT inconclusive, DT40 TDP1 CPT inconclusive and VP16 counter -6%.
CCOC(=O)c1c(C)[nH]c(C(=O)OCC(=O)Nc2cc(C)c(Cl)cc2OC)c1C was read as RORg inh -8%, TDP1 block 1%, DT40 TDP1 no CPT 4.6µM*, DT40 TDP1 CPT 3.7µM* and VP16 counter -24%.
For COc1ccccc1NC(=O)C1=C(C)Nc2nc(SCc3ccccc3Cl)nn2C1c1ccccn1 (stereo not drawn) the results were TDP1 block 0%, DT40 TDP1 no CPT inconclusive and DT40 TDP1 CPT inconclusive.
Screening COc1cccc(CNC(=O)Cc2ccc(-c3ccccc3)cc2)c1 returned RORg inh 0%, TDP1 block 14%, DT40 TDP1 no CPT 21µM*, DT40 TDP1 CPT inconclusive and VP16 counter 3%.
For CCCCCN(CCCCC)C(=O)[C@H](CCC(=O)O)NC(=O)c1ccc(Cl)c(Cl)c1 the results were RORg inh 1%[16.9 µM], TDP1 block 5%[56.1 µM] and VP16 counter 0%[17 µM].
Cc1cnc(C(=O)N2CCCC(N3CCN(c4cccc(C(F)(F)F)c4)CC3)C2)cn1 (stereo not drawn) was read as RORg inh 43%, TDP1 block 2%, DT40 TDP1 no CPT inconclusive, DT40 TDP1 CPT 23µM* and VP16 counter -2%.
For Cc1cc(C)c(NS(=O)(=O)c2cc(-c3cnc(C4CC4)o3)ccc2C)c(C)c1 the results were TDP1 block -6%, DT40 TDP1 no CPT inconclusive and DT40 TDP1 CPT -21%.
COCCNC(=O)c1ccccc1N(Cc1ccccc1)S(=O)(=O)c1ccc(C)cc1 was read as RORg inh -15%, TDP1 block inconclusive, DT40 TDP1 no CPT -18%, DT40 TDP1 CPT -16% and VP16 counter 0%.
`CCC(=O)Nc1ccccc1-c1nc2ccccc2n(C(C)C(=O)Nc2ccc(OC)cc2)c1=O` (stereo not drawn) gave TDP1 block 0%, DT40 TDP1 no CPT 15µM* and DT40 TDP1 CPT inconclusive.
Screening CC1(C)Cc2c(sc3c2c(=N)n(Cc2ccco2)c(=O)n3Cc2ccccc2)CO1 returned RORg inh -39%, TDP1 block 5%, DT40 TDP1 no CPT inconclusive, DT40 TDP1 CPT 18µM* and VP16 counter inconclusive.
N#CC1=C(N)Oc2cc(N)ccc2C1c1cccc(Br)c1 (stereo not drawn) was read as RORg inh -21%, TDP1 block 8%, DT40 TDP1 no CPT 1.5µM*, DT40 TDP1 CPT 2.9µM* and VP16 counter -15%.
For CCCCC(=O)OCC(=O)c1cc(C)n(-c2c(C)n(C)n(-c3ccccc3)c2=O)c1C the results were RORg inh -23%, TDP1 block 4%, DT40 TDP1 no CPT -25%, DT40 TDP1 CPT 6% and VP16 counter -6%.
For CCOC(=O)c1ccc(-n2c(N)c(C(=O)OC)c3nc4ccccc4nc32)cc1 the results were TDP1 block 7%, DT40 TDP1 no CPT 7.3µM* and DT40 TDP1 CPT 5.8µM*.
